# Measured values published in PubChem BioAssay AID651678 (Sanford-Burnham Center for Chemical Genomics, 2012).
# The list shows a part of the results. A number with no mark means an inactive call. Active and inactive are the calls of the source. Rule as the data show it: active = inhibition mostly above about 35% (no sharp cut-off); inactive = mostly below about 32%.
# Molecular target: Sentrin-specific protease 1 (Homo sapiens) (UniProt Q9P0U3)
# Test: retest of SENP1 SUMO protease blockers – biochemical, FRET endpoint, single concentration, confirmation (AID 651678);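 also: 0% = enzyme with DMSO and 100% = no enzyme control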
# Settings: recombinant SENP1, CyPet-SUMO1-YPet FRET cleavage; at 10 µM; hits give high values
# Sentrin-specific protease 1 (Homo sapiens), sequence (Q9P0U3 419-644 limits assumed): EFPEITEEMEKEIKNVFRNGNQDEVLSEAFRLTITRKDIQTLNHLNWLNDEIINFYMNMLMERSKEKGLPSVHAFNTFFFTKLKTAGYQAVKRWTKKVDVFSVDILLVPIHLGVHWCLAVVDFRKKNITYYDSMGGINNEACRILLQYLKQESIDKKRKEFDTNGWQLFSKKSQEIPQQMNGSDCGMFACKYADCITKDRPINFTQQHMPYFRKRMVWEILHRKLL
row,SMILES,inhibition
1,O=C1CC[C@@H]2CC3(C[C@@H]4CCN1[C@H]24)Nc1cc([N+](=O)[O-])ccc1NC3=NC1CCCCC1 (stereo partly specified),21.6%
2,COc1ccc(OC)c(C2C3=C(N=c4s/c(=C\c5cccc(O)c5)c(=O)n42)c2ccccc2CC3)c1 (stereo unspecified),35.7%
3,CC(=O)c1cccc(-c2cnc3c(NC=O)cc(-c4ccc(N(C)C)cc4)cn23)c1,57.9% (active)
4,O=[N+]([O-])c1ccc(N=NNc2ccc([N+](=O)[O-])cc2)cc1,20.1%
5,O=C(CCN1C(=O)/C(=C/c2cccs2)SC1=S)NNC(=O)c1cccc(O)c1,66.9% (active)
6,N/C(=N\OC(=O)N1c2ccccc2Sc2ccccc21)c1ccc(Br)cc1,-2.12%
7,CCN(CC)S(=O)(=O)c1cc([N+](=O)[O-])ccc1N=Nc1c(O)n(C)c2ccccc12,10.5%
8,c1coc(-c2nc3nc4ccccc4n3nc2-c2ccco2)c1,19.4%
9,COc1ccc(N2C(=O)C3C(C2=O)C(C(=O)c2ccccc2)N2CCCC32)cc1 (stereo unspecified),36.9% (active)
10,Cn1c(-c2sc3cc(C(F)(F)F)cnc3c2-c2ccccc2)n[nH]c1=S,-1.85%
11,Cc1cccc(C)c1Nc1c(-c2ccccc2O)nc2ncccn12,16.2%
12,Fc1cccc(Cc2c(-c3cccc(Cl)c3)nc3ccc(Br)cn23)c1,4.53%
13,Cc1ccc2c(c1)nnc1nnc(SCC(=O)O)n12,71.8% (active)
14,COc1cc(/C=C2\CCCc3c2nc2ccccc2c3C(=O)O)cc(Cl)c1O,97.5% (active)
15,O=C1C=C(c2cccc(Cl)c2O)C[C@@H](c2ccc(F)cc2)C1,94.1% (active)
16,Cc1cc(C(=O)N/N=C/c2ccc(N3CCOCC3)cc2)c(C)o1,29.1%
17,Cc1ccc(C(=O)N/N=C\c2cc(Br)c(Br)o2)cn1,11.3%
18,O=C(NC(=O)c1ccccc1)Nc1ccccc1O,0.15%
19,O=C1/C(=C/c2coc3ccc(O)cc3c2=O)SC(=S)N1c1ccccc1,3.85%
20,CCOC(=O)C1CCN(c2ncnc3c2c(-c2ccccc2)cn3-c2ccc(C)cc2)CC1,6.42%
21,CCCCCn1nnnc1-c1nc2cc3ccccc3cc2[nH]c1=O,84.5% (active)
